Measurements reported in PubChem BioAssay (NCI).
This is part of a sample that, as a whole, favours compounds with a hit. Of some 83,000 tested, about 20% had one in any assay.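 Percent growth is the endpoint: 0 to 100 indicates growth inhibition (40 means 60% inhibition), 0 means no net growth, and negative values indicate cell death.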 Values without a mark were called inactive. Activity calls are given as the source filed them.

tested on: SK-MEL-28 melanoma; test: NCI-60 one-dose screen, 48 h (100 = growth as untreated, 0 = no growth, -100 = all killed); details: 10 µM unless noted
Description: Growth inhibition of the SK-MEL-28 human tumor cell line is measured as a screen for anti-cancer activity. Cells are grown in 96 well plates and exposed to the test compound for 48 hours. Compounds are tested at a single concentration, which is 10^-5 M for most compounds. The reported endpoint is percent growth (GI% or GIPRCNT), where numbers from 0 - 100% represent growth inhibition, and numbers from -100% - 0 represent cell death. For example, a value of 40 represents 60% growth inhibition. A value of 0 means no net growth occurred over the course of the experiment. A value of -40 indicates 40% of cells at the beginning of the experiment died by the end of the experiment. A value of -100 means all cells are dead at the end of the experiment.
NCI-60 Human Tumor Cell Lines Screen was performed using the standard one-dose NCI protocol, which is described in more detail at https://dtp.cancer.gov/discovery_development/nci-60/default.htm.
Compounds with GIPRCNT values below 10 were considered active. Activity score was based on GIPRCNT using the following formula: […]
Score is 0 for GIPRCNT values of 100 or above, 50 for GIPRCNT values of 0, and 100 for GIPRCNT values of -100.

| SMILES | growth |
| --- | --- |
| O=c1c2c3c(sc2n2cnnc2n1Cc1ccccc1)CCCC3 | 116% |
| Cc1cnc(N)nc1OCC(C)(C)CNC(=O)c1cccc(-c2ccc(S(=O)(=O)Nc3ccc4c(c3)N(C(=O)C3CC3)CCC4)cc2)c1 | 82.4% |
| O=C(NCc1ccccc1)C(Cl)Cl | 96.1% |
| CC(C)=CC/C=C(/C)[C@H]1CC[C@]2(C)[C@@H]1CC[C@@H]1[C@@]3(C)CC/C(=N/O)C(C)(C)[C@@H]3CC[C@]12C | 73.3% [100 µM] |
| CC(=O)O.CC(=O)O.O.[Fe] | 112% |
| Cc1cc(C)c(O)c(CNCCCNCc2cc(C)cc(C)c2O)c1 | 62.4% |
| CCOC(=O)c1ccc2nc(-c3c(C)nn(-c4ccccc4)c3N3CCOCC3)[nH]c2c1 | 110% |
| CN(C)c1ccc(-c2ccc(-c3ccc(C(=N)N)cc3)s2)cc1 | 94.1% |
| CCCCN(CC)CC(CC)Nc1cc(OC)cc2cccnc12 (stereo not given) | 121% |
| C1=C[C@H]2O[C@@H]1c1ccc3[nH]ccc3c12 | 94% |
| Cc1cc2c(C(C)C)c(O)c(O)c(C=NCc3ccoc3)c2c(O)c1-c1c(C)cc2c(C(C)C)c(O)c(O)c(C=NCc3ccco3)c2c1O | 70.3% |
| C#CC(OC(=O)N(C)C)(c1ccccc1)c1ccc(F)cc1 (stereo not given) | 96.5% |
| O=C(Nc1cccnc1)c1ccc2ccc3ccc(C(=O)Nc4cccnc4)nc3c2n1 | 17.7% |
| COc1ccc(-c2c(C)nn3c(NCCN4CCOCC4)cc(C)nc23)cc1OC | 103% |
| C=C(C)[C@@H]1CC[C@]2(C(=O)OC)CC[C@]3(C)[C@H](CC[C@@H]4[C@@](C)(CCc5nn[nH]n5)[C@H](C(=C)C)CC[C@]43C)[C@@H]12 | -63% [100 µM] (active) |
| O=C(CCCCCCSc1nc(-c2ccc(Cl)cc2)cc(-c2ccc(Cl)cc2)n1)NO | 57.8% |
| O=C(N/N=C1\c2ccccc2-c2cccc(C(=O)O)c21)c1ccc(O)cc1 | 102% |
| CCN(CC)CCCOc1ccc2c(c1)O/C(=C\c1cccc(OC)c1)C2=O | 101% |
| COc1cc(-c2cc(-c3ccc(Nc4ncnc5cc(Cl)ccc45)cc3)nc(N3CCCCC3)n2)cc(OC)c1OC | 108% |
| CCCOc1ccc(-c2nc(-c3ccc(N)cc3)cs2)cc1 | 132% |

| SMILES | growth |
| --- | --- |
| C[C@@H]1C[C@H]2C(=O)O[C@@H](C)[C@H](NC(=O)[C@H](Cc3cc(F)cc(F)c3)NC(=O)Nc3ccc(Cl)cc3F)C(=O)N3C[C@H](O)C[C@H]3C(=O)N3CCN(C)C[C@H]3C(=O)N[C@@H](C)C(=O)N2C1 | 41.3% |
| O=C(N=c1n(-c2ccccc2)nc2n1CCN2C1=NCCN1C(=O)c1ccc(Cl)cc1)c1ccc(Cl)cc1 | 88.8% |
| Cc1cccc(C[C@H](NC(=O)Nc2ccc(Cl)cc2F)C(=O)N[C@@H]2C(=O)N3C[C@H](O)C[C@H]3C(=O)N3CCCC[C@H]3C(=O)N[C@@H](C)C(=O)N3C[C@H](C)C[C@H]3C(=O)O[C@H]2C)c1 | 0.552% (active) |
| O=C1CC(C(F)(F)F)Cc2nc3ccc(Br)cc3cc21 (stereo not given) | 96.5% |
| CCOC(=O)COc1ccc2c(c1)O/C(=C\c1ccc(O)cc1)C2=O | 106% |
| O=C(CCN1CCCCC1)c1ccc2ccccc2c1 | 112% |
| COc1cc(NCc2ccccc2O)c2ncccc2c1 | 111% |
| NC(=O)c1cccc(-c2ccc(S(=O)(=O)Nc3ccc4c(c3)N(C(=O)C3CC3)CCC4)cc2)c1 | 51.7% |
| Cc1cccc(/C=C2\N=C(c3ccccc3)N(c3ccc(S(N)(=O)=O)cc3)C2=O)c1 | 101% |
| COc1ncc(-c2ccc3nccc(C#CCCCCC(=O)O)c3c2)cc1NS(=O)(=O)c1ccc(F)cc1F | 7.69% (active) |
| COc1ccc2c3ccnc(C(F)(F)F)c3n(CCCCN)c2c1 | 38.6% |
| CC1(C)C(=O)/C(=C\c2ccco2)C[C@]2(C)[C@H]3CC=C4[C@@H]5C[C@](C)(C(=O)O)CC[C@]5(C)CC[C@@]4(C)[C@]3(C)CC[C@@H]12 | -75.1% [100 µM] (active) |
| O=C(NNc1ccc(-c2ccccc2)nn1)c1ccc(F)cc1 | 110% |
| O=[N+]([O-])c1cccc(/C=C/c2ccc3ccccc3n2)c1 | 87.3% |
| CC1(C(=O)O)CCC(N)(C(=O)O)C1(C)C (stereo not given) | 109% |
| CCCn1ccnc1C(O)c1ccc(OCc2ccccc2)c(OC)c1 (stereo not given) | 103% |
| CC(C)CCSC1=CC(=O)c2ccccc2C1=O | 27.2% |
| O=S(=O)(NCc1ccccc1)c1ncnc2nc[nH]c12 | 107% |
| COc1ccc2nc3c(cc2c1)C(=O)CC(C(F)(F)F)C3 (stereo not given) | 61.1% |
| O=C1CC(c2ccc3c(c2)OCO3)Nc2ccccc21 (stereo not given) | 47.5% |
